# KLF5 inhibitor = KLF5 expression inhibitors, primary screen, DLD-1 cells, luminescence; DLD-1 KLF5 promoter-luciferase reporter; actives 0.23% (n = 290,000); inhibition, % at 5 µM;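 active = inhibition above a per-plate limit of that plate's mean compound inhibition plus 3 SD, cut at about 60% in these data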;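 also: 0% = DMSO wells and 100% = LY294002 at 200 µM; higher means less KLF5 promoter-driven luciferase light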
# APP 5UTR inh = inhibitors of APP translation via 5'UTR reporter, primary screen, APP 5'UTR luciferase, SH-SY5Y cells; actives 0.82% (n = 190,000); SH-SY5Y APP 5'UTR-luciferase reporter, luminescence; AID 1285, 2008; inhibition, % at 2 µM;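 active = inhibition above a set limit, derived from the sample mean plus 3 SD, cut at about 45% in these data; inconclusive = one replicate passes the limit while the other fails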
# BaF3 parental = parental Ba/F3 cell viability inhibition, counter-screen for JAK2V617F inhibitor project, murine pro-B, CellTiter-Glo luminescence; CellTiter-Glo ATP luminescence; inhibition, % at 5.6 µM; actives 1.1% (n = 220,000); AID 1486, 2009;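 active = inhibition above a per-campaign cutoff, the mean inhibition of all tested compounds plus 3 SD, cut at about 27% in these data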;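 also: 0% = DMSO wells and 100% = JAK Inhibitor I control wells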
# aSyn UTR inh = MLPCN primary screen, SNCA 5' untranslated region | alpha-synuclein 5'UTR reporter, inhibitor activity | inhibition, % (tested at 7.5 µM) | actives 0.82% (n = 300,000) | AID 1813, 2009; in the data active = inhibition above about 60%; inconclusive = no clear call, values can overlap the other calls;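 also: H4 neuroglioblastoma cells stably carrying SNCA 5'UTR luciferase fusion; 0% = DMSO wells and 100% = positive control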
# IEC-6 tox = cytotoxicity in IEC-6 intestinal epithelial cells, primary screen, cytotoxicity control for KLF5 inhibitor project, cell-based, luminescence; IEC-6 cytotoxicity, luminescence viability; inhibition, % at 5 µM; actives 0.78% (n = 290,000);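 also: 0% = plate median of test compound wells and 100% = cytotoxic reference compound wells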
# Ba/F3 V617F tox = reduced viability of JAK2V617F-dependent Ba/F3 cells, primary screen, JAK2V617F inhibitor project, cell-based, Ba/F3 EpoR-JAK2V617F, luminescence | ATP luminescence | inhibition, % at 5.6 µM | actives 1.1% (n = 220,000) | AID 1446, 2008;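 active = inhibition above the campaign mean plus 3 SD over all tested compounds, cut at about 24% in these data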;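 also: cytokine-independent growth of Ba/F3 cells driven by EpoR plus mutant JAK2; 0% = DMSO-treated cells and 100% = JAK inhibitor I control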
# IEC-6 tox confirm = cytotoxic compounds in IEC-6 epithelial cells, confirmation, cytotoxicity control, cell-based, luminescence. shares compounds with IEC-6 tox. IEC-6 rat intestinal epithelial viability. AID 1907, 2009. inhibition, % at 5 µM. actives 63% (n = 1,900);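 also: 0% = vehicle and 100% = reference cytotoxic drug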
# An asterisk follows results filed as active; u = inconclusive; x = no result given. Most compounds without a hit are left out; they make up all but 2.2% or so of the library. Rule as the data show it, unless noted: active = inhibition above about 22%; inactive = the rest.
SMILES,KLF5 inhibitor,APP 5UTR inh,BaF3 parental,aSyn UTR inh,IEC-6 tox,Ba/F3 V617F tox,IEC-6 tox confirm
C/C(=N\NC(=O)c1nnn(-c2nonc2N)c1CN1CCc2ccccc21)c1ccccc1O,46,x,x,75*,54*,x,56*
COc1ccccc1CN1CC(C(=O)N2CCC(C(=O)c3ccccc3)CC2)CCC1=O (centres undefined),-17,x,x,-42,16,x,x
CN(C)CCn1c2ccccc2c2nc3ccc([N+](=O)[O-])cc3cc21,-1,x,71*,104*,82*,87*,51*
CCOC(=O)c1nc(NNC(=O)c2ccc([N+](=O)[O-])cc2)sc1C,53,x,x,62*,38*,x,21
Cc1ccc(CN(C(=O)c2csnn2)C(C(=O)NC2CCCC2)c2ccccn2)cc1 (centres undefined),-26,x,x,12,6,x,x
Cc1ccc(NC(=O)NNC(=O)C2CCN(Cc3ccc(F)cc3Cl)CC2)cc1,-44,21,4,-8,2,-5,x
COc1cc2[nH]c(=S)nc(NCc3ccc(Cl)cc3)c2cc1OC,1,x,x,20,30*,x,42*
c1ccc2c(-c3csc(-c4ccncc4)n3)c[nH]c2c1,-109,-31,16,-141,82*,-2,93*
CCOc1cc(CNc2cccc3[nH]c(C)nc23)ccc1OC,-25,x,x,38,1,x,x
O=C(NNC(=O)c1cnccn1)c1ccc(Cl)c(Cl)c1,19,x,x,u,37*,x,22
Cc1cc(=O)oc2cc(OCC(=O)Nc3nccs3)ccc12,-114,x,x,-51,-1,x,x
O=C1NNC(c2ccccc2)=N/C1=C\c1ccco1,-12,x,0,24,-5,-1,x
CN(C)CCNC(=O)C(c1ccccc1)c1ccccc1,-6,x,1,-35,2,-1,x
CCN(c1ccccc1)S(=O)(=O)c1ccc(NC(=O)c2nc(S(C)(=O)=O)ncc2Cl)cc1,41,x,x,2,100*,x,12
Cc1ccc(S(=O)(=O)Nc2ccccc2-c2ccccc2)cc1,54,90*,71*,u,55*,69*,51*
CCCCn1c(=O)[nH]c(=O)c2c1nc(Cn1ncc(Cl)c(Cl)c1=O)n2CCC,50,x,x,-106,102*,x,28*
CCC1CN(C(=O)N2CCC(C(=O)Nc3ccccc3F)CC2)c2ccccc2O1 (centres undefined),-13,x,x,-1,5,x,x
CCn1c(C)[n+](CC)c2ccc(C(=O)N(C)c3ccccc3)cc21,-14,16,4,8,6,4,x
COc1cc2c(cc1OC)CN(C(=O)/C=C/c1ccccc1[N+](=O)[O-])CC2,15,x,x,-52,24*,x,16
CC1(C)N=C(N)N=C(N)N1c1ccccc1,8,6,99*,99*,40*,96*,52*
COc1cc(C(=O)NNC(=O)c2ccco2)cc(OC)c1OC,-18,x,x,-20,0,x,x
Cc1ccc(S(=O)(=O)NC(=O)Nc2cc(C)no2)cc1,-22,x,x,-3,0,x,x
CS(=O)(=O)N1CCC(Oc2ccccc2C(=O)N2CCNC(=O)C2)CC1,-25,16,4,-10,2,-2,x
CCC(=O)N1CCN(c2ccccc2NC(=O)c2ccc([N+](=O)[O-])o2)CC1,1,x,x,-49,38*,x,16
CC(C)CCNC(=O)CN(Cc1ccccc1)C(=O)CCC(=O)Nc1ccccn1,-4,x,x,-2,7,x,x
SMILES,KLF5 inhibitor,APP 5UTR inh,BaF3 parental,aSyn UTR inh,IEC-6 tox,Ba/F3 V617F tox,IEC-6 tox confirm
COc1ccc(Nc2ncnc3scc(-c4ccc(OC)cc4)c23)cc1,-11,-4,6,-42,24*,1,20
Nc1nc(SCC(=O)Nc2ccc([N+](=O)[O-])cc2)[nH]c(=O)c1NC(=O)c1ccc(Br)o1,-12,x,x,-12,-2,x,x
CC(C)C(=O)N1CCN(c2ccccc2NC(=O)c2ccc([N+](=O)[O-])o2)CC1,-8,x,x,-27,26*,x,23*
O=C(N/N=C/C(Br)=C/c1ccccc1)c1n[nH]c2c1CCC2,-49,x,92*,-19,94*,92*,3
Nn1cnnc1N/N=C/c1ccc(Cl)c([N+](=O)[O-])c1,-21,-2,3,-52,52*,2,2
CCN(CC)c1ccc2cc(-c3nc4ccccc4n3C)c(=O)oc2c1,50,87*,77*,-226,84*,69*,66*
COc1ccccc1CNC(=O)c1ccc(OC(F)F)c(OC)c1,0,-16,0,4,35*,0,2
FC(F)Sc1ccc(NC2=NCCCCC2)cc1,-9,x,x,-5,5,x,x
CCn1nc(C)c(CNC(=O)c2ccc(OC3CCN(Cc4ccccn4)CC3)cc2)c1C,0,x,x,1,20,x,x
COc1ccc(OC)c(-c2csc(NC(=O)c3ccc(F)cc3)n2)c1,19,x,x,-202,34*,x,16
CSC(=S)N/N=C(\C)c1ccccc1,9,3,2,-25,4,-2,x
CCCC(=O)NC(c1ccc(N(C)C)cc1)c1c(O)ccc2ccccc12 (centres undefined),2,3,2,-2,-8,-2,x
COC(=O)Nc1ccc(S(=O)(=O)N2CCCc3cccc(O)c32)cc1,-7,1,12,-12,16,4,x
Cc1ccc(C(=O)NN=C2CCCC2)cc1C,x,x,x,8,x,x,x
Cc1oc(-c2cccc(Cl)c2)nc1CN1CCC(C(=O)NCCCN2CC(C)CC(C)C2)CC1 (centres undefined),-27,x,x,4,22*,x,53*
Cc1ccc(CSc2nnc(-c3ccc4c(c3)OCO4)o2)cc1,2,-11,2,-10,-1,-2,x
CCCCc1nnc(NC(=O)C2CC(=O)N(Cc3ccccc3)C2)s1 (centres undefined),-17,x,x,-17,-3,x,x
N#Cc1ccccc1S(=O)(=O)N1CCN(S(=O)(=O)c2ccc(Br)c(C(=O)O)c2)CC1,-53,x,x,-21,-7,x,x
COc1ccc(C(=O)c2ccc(N(C)C)cc2)c2ccccc12,60,92*,78*,74*,78*,77*,58*
COc1ccc(C(=O)Nc2ccc(NC(=O)c3ccccn3)cn2)cc1,-21,x,x,-35,-5,x,x
COCCCNC(=S)NNC(=S)NCCCOC,-17,x,-5,16,22*,7,6
